Rows were chosen to be rich in hits. Some 2.7% of all compounds tested hit in one or more screens of this group.
A549 viability: kills or reduces viability of A549 cells in Nrf2 counter-screen; A549 ARE-Fluc cells, CellTiter-Fluor viability, 18-24 h; 390,000 tested, 0.16% active; Potency, µM (titrated, usually from 46 µM), for inactives: at the highest dose activity change, negative = cytotoxicity, hits mostly inhibitors; also: potency is read from the fitted curve at half-maximal effect; % is scaled to controls: 0 for no effect and ±100 for the full control effect
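A549 ARE_Fluc cells in 5% FBS OPTI-MEM were exposed to compounds in concentration-response for 18-24 h at 37 deg C. Viability was read by CellTiter-Fluor fluorescence (Ex 405/Em 525) after 30 min, before the luciferase read.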
LDHA block: LDHA (human) enzyme inhibition; P00338; purified LDHA, NADH/diaphorase-resazurin fluorescence; active compounds read low; activity change, % (values are at about 110 or 230 µM); 480,000 tested, 0.15% active; in the data active = activity change below about -30%; inconclusive = mostly about -25% to -30%;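 also: plate controls were DMSO wells for no effect and wells without enzyme for full effect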
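Remaining NADH was detected by diaphorase (0.133 mg/mL) converting 37 µM resazurin to fluorescent resorufin, read at 0 and 20 minutes. The preceding 5-minute room-temperature reaction used 2 nM LDHA, 0.2 mM sodium pyruvate and 0.06 mM NADH at pH 7.4.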
ERG Ets-DNA blk: ERG Ets/DNA interaction inhibition; P11308; fluorescence polarization, His-ERG Ets domain / labelled DNA; Potency, µM (highest dose often 76.9 µM), for the others: at the highest dose FP activity, negative = inhibition, hits mostly inhibitors; 370,000 tested, 0.028% active; AID 624246; active = well fitted inhibition curve with a large enough effect in the polarisation, with a control signal flat; inconclusive = small, poorly fitted or top-dose-only effect, or effect the other way, or a change in a side signal; inactive = no such curve, though single readings can be large or run the other way; the % refers to the polarisation;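 also: polarization taken with two DNA probes labelled with fluorescein and Texas red; potency is read from the fitted curve at half-maximal effect; % of control where 0% means no effect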
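His-tagged ERG Ets domain (1 uM in the protein solution; 300mM KCl, 50mM Tris-HCl, 1mM EDTA, 1mM DTT, pH 7.5) received compound, then a probe mix of 5 nM fluorescein-DNA and 100nM Texas-615-DNA. Fluorescence polarization was read for both dyes.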
Nrf2 ARE act: Nrf2 pathway activation | Potency, µM (top dose mostly 46.1 µM), for inactives: at the highest dose activation, hits mostly activators | AREc32 ARE-luciferase reporter (MCF7-derived line), luminescence, 24 h | 410,000 tested, 0.31% active | AID 624171; also: potency is read from the fitted curve at half-maximal effect; % of control where 0% means no effect; nearly all actives have a fitted effect of over 65% in size
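ARE-driven firefly luciferase activity in AREc32 cells measured after a 24 hr compound exposure at 37 deg C, using Steady-Glo reagent and a 30 min room-temperature hold.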
Nrf2 inh: blocks Nrf2 signaling; A549 ARE-Fluc reporter, luciferase luminescence, 18-24 h; Potency, µM (titrated, usually from 46 µM), for inactives: top-dose activity change, negative = inhibition, hits mostly inhibitors; 360,000 tested, 2.1% active; AID 504444; also: potency is read from the fitted curve at half-maximal effect; % is scaled to controls: 0 for no effect and ±100 for the full control effect; nearly all actives have a fitted effect of over 60% in size
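Concentration-response testing used A549 ARE_Fluc cells at 5000 cells/well. Following an 18-24 h compound incubation, viability was read by fluorescence (Ex 405/Em 525) and luciferase output by luminescence.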
12-LOX inh: inhibitors of human 12S-lipoxygenase ALOX12; P18054; Potency, µM (top dose mostly 108 µM), for the others: at the highest dose activity change, negative = inhibition, most hits filed as inhibitors; 580,000 tested, 1.1% active; purified 12hLO, xylenol orange hydroperoxide absorbance; also: potency is read from the fitted curve at half-maximal effect; % is scaled to controls: 0 for no effect and ±100 for the full control effect
Target sequence (P18054 whole entry, looked up): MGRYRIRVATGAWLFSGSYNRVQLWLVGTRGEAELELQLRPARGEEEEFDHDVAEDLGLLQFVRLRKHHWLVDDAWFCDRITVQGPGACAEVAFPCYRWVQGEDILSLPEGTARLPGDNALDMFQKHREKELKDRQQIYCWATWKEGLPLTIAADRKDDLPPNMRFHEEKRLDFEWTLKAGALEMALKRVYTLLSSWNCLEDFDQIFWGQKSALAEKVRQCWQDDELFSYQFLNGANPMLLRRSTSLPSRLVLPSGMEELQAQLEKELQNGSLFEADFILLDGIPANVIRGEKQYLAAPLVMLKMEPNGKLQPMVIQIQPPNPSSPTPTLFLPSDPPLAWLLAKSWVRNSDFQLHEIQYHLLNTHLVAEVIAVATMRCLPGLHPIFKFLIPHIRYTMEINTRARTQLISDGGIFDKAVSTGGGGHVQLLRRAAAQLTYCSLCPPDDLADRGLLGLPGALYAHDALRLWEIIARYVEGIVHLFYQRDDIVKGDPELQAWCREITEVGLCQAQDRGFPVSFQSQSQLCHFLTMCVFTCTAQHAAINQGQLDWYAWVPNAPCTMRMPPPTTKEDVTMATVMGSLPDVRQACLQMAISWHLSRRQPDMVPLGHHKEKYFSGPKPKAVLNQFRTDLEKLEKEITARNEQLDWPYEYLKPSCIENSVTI
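Hydroperoxide product was detected by ferrous iron/xylenol orange as the 573 to 405 nm absorbance ratio. Arachidonic acid at 40 uM (final) was turned over for 30 min at room temperature by 150 nM human 12hLO, pH 7.0 Hepes buffer, after 15 min compound preincubation.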
* = called active by the depositor; ? = inconclusive; / = no result given; [ ] = dose if it differs, or a comment. Unless noted, calls follow the shape of the dose curve; as a rule, active = well fitted curve in the direction sought with a large enough effect; inconclusive = small, poorly fitted or top-dose-only effect, or another doubt; inactive = no such curve, though single readings can be large; an effect the other way counts as inactive or inconclusive.

SMILES	A549 viability	LDHA block	ERG Ets-DNA blk	Nrf2 ARE act	Nrf2 inh	12-LOX inh
O=C(NC1CCCc2c1[nH]c1ccccc21)c1ccncc1 (configuration not stated)	/	/	/	/	/	-4.1%
O=c1cc(N2CCN(c3ccccc3)CC2)[nH]c(=O)n1C1CCCCC1	?	0.6	3.8%	0.6%	-6.1%	3.0%
Cc1noc(C)c1COc1ccc(C(=O)N2CCN(c3cccc(Cl)c3)CC2)cc1	-4.9%	-3.0	-0.7%	-0.4%	23.1µM*	-15.6%
C/C(=N/NC(=O)c1cccc(C)c1)c1ccc2ccccc2c1	/	0.2	/	/	/	39.0%
Cn1ccc2cc(-c3csc(CN4CC(C)(NC(=O)C5CC5)C4)n3)ccc21	/	/	/	/	/	0.4%[176 µM]
COC(=O)C(N)Cc1ccc(O)cc1 (configuration not stated)	14.8%	1.3	-6.7%	0.2%	12.6%	0.0%
O=C(O)c1cccc(S(=O)(=O)Nc2ccc(-c3ccccc3)cc2)c1	0.2%	-5.9	5.2%	0.3%	15.3%	?
CC(Sc1nnc(COc2ccc(Cl)cc2)n1C)C(=O)c1ccc(Cl)cc1 (configuration not stated)	/	7.3	/	/	/	?
COC(=O)c1ccc(CNC(=O)c2coc3ccccc3c2=O)cc1	-7.2%	1.4	1.3%	0.4%	-2.0%	4.4%
COC(=O)c1ccc(C2C(C#N)=C(N)Oc3cc(O)ccc32)cc1 (configuration not stated)	6.2%	0.4	7.5%	-0.1%	-22.5%	25.1µM*
O=C1NC(=Nc2ccccc2Cl)S/C1=C\c1cccc([N+](=O)[O-])c1	-1.5%	3.7	3.6%	?	28.7%	?
Nn1c(SCc2ncc(-c3ccccc3)o2)nnc1-c1ccc(Cl)cc1	/	-5.4	/	/	/	?
O=c1[nH]c(=O)n(CC2CCCO2)c2nccc(-c3cccc4ccccc34)c12 (configuration not stated)	/	1.5	/	/	/	-13.9%
N#C/C(=C\c1ccccn1)c1nc2ccccc2s1	-0.7%	0.7	38.9%	17.8µM*	?	31.6µM*
NC(=O)c1cc2ccccc2o/c1=N\NC(=O)c1ccccc1O	-9.5%	-1.0	8.4%	0.0%	8.2µM*	-12.6%
Cc1cc2cc(NS(=O)(=O)c3ccc4ccccc4c3)ccc2[nH]1	/	-6.1	/	/	/	10µM*
O[C@@H]1CN(Cc2cccs2)[C@@H](c2ccc(Cl)cc2)C[C@H]1n1cc(-c2ccc(F)cc2)nn1	/	-30.0*	/	-0.4%	/	-28.4%
O=C1C=C(c2cccc(Cl)c2O)C[C@@H](c2ccc(Cl)cc2)C1	1.7%	5.6	-2.5%	5.5%	14.4%	11.2µM*
N#Cc1cccnc1NCCCNc1ncccc1C#N	/	0.3	/	/	/	7.2%
O=C(c1ccc(Br)cc1)N1CCC(CN2CCOCC2)CC1	/	-14.4	/	/	/	13.8%
Cc1ncc(N=Nc2ccccc2)c(-c2ccccc2)n1	-1.1%	-0.6	-0.8%	3.98µM*	-2.4%	-9.2%
CC(=O)Nc1sccc1C#N	/	-3.4	/	/	/	?
CS(=O)(=O)c1ccc(S(=O)CC(=O)OCc2ccccc2)c([N+](=O)[O-])c1 (configuration not stated)	?	31.9	-7.3%	?	18.4µM*	-21.5%
O=C(NNC(=O)C12CC3CC(CC(C3)C1)C2)c1cccc(O)c1	1.7%	-6.3	1.4%	-0.9%	-8.0%	-1.1%
O=C(Nc1ncc(Cc2ccccc2Cl)s1)c1ccc(-c2cccc([N+](=O)[O-])c2)o1	11.3%	-11.8	2.5%	-0.6%	16.4µM*	-29.7%
SMILES	A549 viability	LDHA block	ERG Ets-DNA blk	Nrf2 ARE act	Nrf2 inh	12-LOX inh
COc1ccc(CSC(=S)NNc2ccccc2)cc1	/	0.8	/	8.4%	/	22.4µM*
O=C(CCS(=O)(=O)c1ccccc1)Nc1ncc([N+](=O)[O-])s1	-0.1%	-4.7	-5.0%	?	23.3%	0.1%
CCSC(C)CC1C/C(=N/O)c2c(CC)noc2C1 (configuration not stated)	-5.2%[1.84 µM]	-9.0	-1.4%	-0.2%	23.1µM*	-23.4%
COc1ccc(S(=O)(=O)Nc2cccc3cccnc23)c([N+](=O)[O-])c1	?	5.9	/	/	7.31µM*	/
O=C(NCc1ccco1)c1ccc(Cl)c(S(=O)(=O)N2CCOCC2)c1	-5.1%	-4.4	-16.0%	0.3%	11.2%	-19.5%
Cn1ccnc1SCC(=O)NC(C)(C#N)C1CC1 (configuration not stated)	/	-14.9	/	/	/	8.7%
COc1ccc(C(=O)N2CCN(C(=O)Cc3cc(OC)c(OC)c(OC)c3)CC2)cc1	/	-3.6	/	/	/	8.9%
C(=C\c1ccccc1)/CN1CCN(Cc2nc(COc3ccccc3)no2)CC1	/	/	/	/	/	42.8%
Cc1ccc(Cn2ccc(NC(=O)c3cc(-c4ccc(Cl)cc4)on3)n2)cc1	-0.1%	-8.4	-3.3%	-0.5%	/	?
CCC(c1nc2ccccc2[nH]1)N(C(=O)Cc1cc(OC)cc(OC)c1)c1ccc(N2CCOCC2)cc1 (configuration not stated)	/	2.8	/	0.6%	/	1.2%
CSc1nsc(SC)c1NC(=O)Nc1ccccn1	-13.3%	0.5	-6.7%	10µM*	/	-3.9%
CCCOc1ccc(C(=O)Nc2cccc(NC(=O)c3ccc(Cl)cc3Cl)c2)cc1	-8.7%	-6.3	-0.1%	-0.1%	-21.4%	-14.2%
COc1cccc(CN2CCN(c3ncccn3)CC2)c1	-1.6%	-14.9	-0.7%	-0.1%	-6.7%	0.794µM*
CC1=NOC(=O)/C1=C\c1ccc(-c2ccc(Cl)cc2Cl)o1	-0.4%	-3.7	18.9%	0.6%	?	15.8µM*
N#CCOc1ccc2[nH]cc(C(C(=O)O)N3CCN(Cc4ccncc4)CC3)c2c1 (configuration not stated)	/	1.0	/	/	/	4.5%
COc1ccc(NC(=O)c2cccs2)cn1	0.5%	-6.9	-17.2%	3.5%	?	324.0%
CC(NC(=O)c1ccc(-c2ccccc2)cc1)C1CC2CCC1C2 (configuration not stated)	/	5.2	/	/	/	1.5%
Nc1nccnc1C(=O)NCC(F)(F)F	/	12.4	/	/	/	-6.1%
CCCn1c(-c2cccs2)nc2nc3ccccc3nc21	-4.3%	-4.7	-6.6%	4.47µM*	19.0%	-7.5%
O=[N+]([O-])c1cc(Br)c(O)c(/C=N/Nc2nnnn2-c2cccc3ccccc23)c1	-17.6%	-36.8*	-1.5%	0.7%	15.7%	11.2µM*
C/C(=N\NC(=S)NCC(C)(C)C)c1cc(F)cc(F)c1O	?	-3.4	30.9%	10µM*	23.1µM*	?
Cc1cccc(Cc2c(C)nc3c(C(=O)N4CCN(Cc5ccc6c(c5)OCO6)CC4)cnn3c2C)c1	-0.6%[1.84 µM]	-2.0	-9.8%	2.5%	18.4µM*	-2.7%
